# Source: the supplement of paper PMC8728848
# The entries come from a sample that favours the strongest signals as a whole.
# B1: LEA (Lycopersicon esculentum) (protein)
# chain: NEVFDVPMNETIGVESINASVGGYPRCGAQGDGGNCPSGMCCSVWGWCGKTYGYCAPQNCQKQCPAPYPEGRCGWQADGKSCPNGKCCSYGGWCGTTSDYCARQNCQKQCILPSPPPPPPPPPGFPRPECGLQKNGERCTKPGECCSIWGLCGATYKYCDPQHCQKQCSAPFPPGRCGWQADGRPCPTGQCCSFSGWCGTTSAHCTYPQCVSQCNDPRFPSSLNNRIQSFML
# Tests used:
# Assay in all cases: glycan array binding signal (z-score within array); higher = stronger binding
# Settings in all cases: glycan notation: IUPAC condensed, linker removed
# Fuc(a1-2)Gal(b1-4)GlcNAc = target: Fuc(a1-2)Gal(b1-4)GlcNAc
# Outline: (§1)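 The binding signal is a Z-score computed within each array. Data were drawn from 3228 arrays in the Consortium for Functional Glycomics database, restricted to those with a known protein sequence. Scores were averaged over arrays of the same protein sequence at different concentrations or buffers, and over linkers, and negative values can be taken as non-binding.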
# [1] = target: Fuc(a1-2)Gal6S(b1-4)Glc6S
# Outline: as §1
# [2] = target: Fuc(a1-2)Gal6S(b1-4)GlcNAc
# Outline: as §1
# [3] = target: Fuc(a1-2)[Gal(a1-3)]Gal(b1-4)GlcNAc
# Outline: as §1
# [4] = target: Fuc(a1-2)[Gal(a1-4)]Gal(b1-4)GalNAc
# Outline: as §1
# [5] = target: Fuc(a1-2)[GalNAc(a1-3)]Gal(b1-3)GlcNAc
# Outline: as §1
# [6] = target: Fuc(a1-2)[GalNAc(a1-3)]Gal(b1-4)GlcNAc
# Outline: as §1
# [7] = target: Fuc(a1-2)[GalNAc(a1-4)]Gal(b1-4)GlcNAc
# Outline: as §1
# [8] = target: Fuc(a1-3)[Gal(b1-4)]GlcNAc(b1-4)Gal(b1-4)[Fuc(a1-3)]GlcNAc(b1-4)Gal(b1-4)[Fuc(a1-3)]GlcNAc
# Outline: as §1
# [9] = target: Fuc(a1-3)[Gal3S(b1-4)]GlcNAc6S
# Outline: as §1
# Gal(a1-4)GlcNAc = target: Gal(a1-4)GlcNAc
# Outline: as §1
# [10] = target: Gal(b1-3)GalNAc(b1-3)Gal(a1-4)Gal(b1-4)Glc
# Outline: as §1
# [11] = target: Gal(b1-3)[Neu5Ac(a2-6)]GlcNAc(a1-4)Gal(b1-4)Glc
# Outline: as §1
# [12] = target: Gal(b1-4)GalNAc(b1-3)[Fuc(a1-2)]Gal(b1-4)GlcNAc
# Outline: as §1
# [13] = target: Gal(b1-4)GlcNAc(b1-6)GalNAc
# Outline: as §1
# [14] = target: Gal3S(b1-3)[Fuc(a1-4)]GlcNAc
# Outline: as §1
# Gal6S(b1-4)Glc = target: Gal6S(b1-4)Glc
# Outline: as §1
# GalNAc(a1-3)GalNAc = target: GalNAc(a1-3)GalNAc
# Outline: as §1
# [15] = target: GalNAc(b1-3)Gal(a1-4)Gal(b1-4)GlcNAc
# Outline: as §1
# GlcNAc(b1-3)Gal = target: GlcNAc(b1-3)Gal
# Outline: as §1
# [16] = target: GlcNAc(b1-3)Gal(b1-3)GalNAc
# Outline: as §1
# [17] = target: GlcNAc(b1-4)Gal(b1-4)GlcNAc
# Outline: as §1
# [18] = target: GlcNAc(b1-4)GlcNAc(b1-4)GlcNAc(b1-4)GlcNAc(b1-4)GlcNAc(b1-4)GlcNAc
# Outline: as §1
# GlcNAc(b1-6)GalNAc = target: GlcNAc(b1-6)GalNAc
# Outline: as §1
# Kdn(a2-3)Gal(b1-3)GlcNAc = target: Kdn(a2-3)Gal(b1-3)GlcNAc
# Outline: as §1
# [19] = target: Man(a1-2)Man(a1-2)Man(a1-6)[Man(a1-3)]Man
# Outline: as §1
# [20] = target: Neu5Ac(a2-3)Gal(b1-3)GalNAc
# Outline: as §1
# [21] = target: Neu5Ac(a2-3)Gal(b1-3)GalNAc6S
# Outline: as §1
# [22] = target: Neu5Ac(a2-3)Gal(b1-4)GlcNAc(b1-3)Gal(b1-3)GlcNAc
# Outline: as §1
# [23] = target: Neu5Ac(a2-3)Gal(b1-4)GlcNAc(b1-3)Gal(b1-4)[Fuc(a1-3)]GlcNAc
# Outline: as §1
# [24] = target: Neu5Ac(a2-3)[GalNAc(b1-4)]Gal(b1-4)Glc
# Outline: as §1
# [25] = target: Neu5Ac(a2-6)Gal(b1-4)GlcNAc(b1-2)Man(a1-3)[Neu5Ac(a2-6)Gal(b1-4)GlcNAc(b1-2)Man(a1-6)]Man(b1-4)GlcNAc(b1-4)GlcNAc
# Outline: as §1
# [26] = target: Neu5Gc(a2-3)Gal(b1-4)[Fuc(a1-4)]GlcNAc
# Outline: as §1
binder,measurement,setting,value
B1,glycan array binding signal (z-score),Fuc(a1-2)Gal(b1-4)GlcNAc,1.11
same,glycan array binding signal (z-score),[1],-0.512
same,glycan array binding signal (z-score),[2],-0.55
same,glycan array binding signal (z-score),[3],2.51
same,glycan array binding signal (z-score),[4],2.53
same,glycan array binding signal (z-score),[5],-0.547
same,glycan array binding signal (z-score),[6],2.5
same,glycan array binding signal (z-score),[7],2.62
same,glycan array binding signal (z-score),[8],-0.541
same,glycan array binding signal (z-score),[9],0.546
same,glycan array binding signal (z-score),Gal(a1-4)GlcNAc,-0.545
same,glycan array binding signal (z-score),[10],-0.547
same,glycan array binding signal (z-score),[11],-0.546
same,glycan array binding signal (z-score),[12],2.17
same,glycan array binding signal (z-score),[13],0.621
same,glycan array binding signal (z-score),[14],-0.518
same,glycan array binding signal (z-score),Gal6S(b1-4)Glc,-0.518
same,glycan array binding signal (z-score),GalNAc(a1-3)GalNAc,-0.553
same,glycan array binding signal (z-score),[15],2.55
same,glycan array binding signal (z-score),GlcNAc(b1-3)Gal,-0.567
same,glycan array binding signal (z-score),[16],-0.526
same,glycan array binding signal (z-score),[17],1.96
same,glycan array binding signal (z-score),[18],2.26
same,glycan array binding signal (z-score),GlcNAc(b1-6)GalNAc,-0.545
same,glycan array binding signal (z-score),Kdn(a2-3)Gal(b1-3)GlcNAc,-0.443
same,glycan array binding signal (z-score),[19],-0.296
same,glycan array binding signal (z-score),[20],-0.56
same,glycan array binding signal (z-score),[21],-0.466
same,glycan array binding signal (z-score),[22],-0.129
same,glycan array binding signal (z-score),[23],-0.542
same,glycan array binding signal (z-score),[24],-0.536
same,glycan array binding signal (z-score),[25],-0.502
same,glycan array binding signal (z-score),[26],-0.041
